Source: PubChem BioAssay (several laboratories)
Shown are actives, neighbours in structure and some others; about 3.2% of the full set was active somewhere.
MEKK2mut PB1 HTS = signal of MEK5 binding to mutant human MEKK2 PB1 domain; 0.35% of 290,000 active; AID 1530; percent response, % at 10 µM; bead flow cytometry, Alexa488-MEK5 binding to MEKK2 mutant; in the data active means percent response above about 24%, passing the limit was not always enough
MEKK2 WT-MEK5 = raises or lowers MEK5 binding to wildtype human MEKK2 PB1 domain; Q9Y2U5; bead flow cytometry, Alexa488-MEK5 binding to MEKK2 WT; actives lie on both sides; binding response (% of control), % at 10 µM; 1.1% of 290,000 active; AID 1531; in the data active means binding response below about 67% or above about 130%
MEKK3 PB1 HTS = raises or lowers MEK5 binding to the human MEKK3 PB1 domain | Q99759 | bead-based flow cytometry, Alexa488-MEK5 binding to MEKK3; actives lie on both sides; 0 = blocked by unlabeled MEK5, 100 = vehicle | binding response (% of control), % at 10 µM | 1.4% of 290,000 active | AID 1529;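 active means binding response more than 3 SD above or below the average of its plate-row segment, actives on both sides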;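 further: Alexa488 bead fluorescence after subtracting the streptavidin-only scavenger bead signal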
SKN-1 inh = inhibitors of C. elegans SKN-1; 0.49% of 360,000 active; inhibition, % at 21.8 µM; C. elegans VP596 Pgst-4::GFP/RFP ratio, acrylamide-induced, 24 h;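 active means interference check ratio from 0.5 to 1.5 plus GFP to RFP signal ratio inhibition reaching or exceeding a fixed threshold, cut at about 30% in these data, passing the limit was not always enough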
NRP1-CendR mod = modulators of CendR peptide binding to human neuropilin-1; FAM-RPARPAR peptide binding to NRP-1, fluorescence polarization; inhibition, % at 25 µM; 0.85% of 360,000 active; AID 602438;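 active means inhibition or corrected inhibition above about 18%, plus a signal ratio from 0.5 to 1.5, limit read from the data, passing the limit was not always enough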
Target sequence (O14786 whole entry, looked up): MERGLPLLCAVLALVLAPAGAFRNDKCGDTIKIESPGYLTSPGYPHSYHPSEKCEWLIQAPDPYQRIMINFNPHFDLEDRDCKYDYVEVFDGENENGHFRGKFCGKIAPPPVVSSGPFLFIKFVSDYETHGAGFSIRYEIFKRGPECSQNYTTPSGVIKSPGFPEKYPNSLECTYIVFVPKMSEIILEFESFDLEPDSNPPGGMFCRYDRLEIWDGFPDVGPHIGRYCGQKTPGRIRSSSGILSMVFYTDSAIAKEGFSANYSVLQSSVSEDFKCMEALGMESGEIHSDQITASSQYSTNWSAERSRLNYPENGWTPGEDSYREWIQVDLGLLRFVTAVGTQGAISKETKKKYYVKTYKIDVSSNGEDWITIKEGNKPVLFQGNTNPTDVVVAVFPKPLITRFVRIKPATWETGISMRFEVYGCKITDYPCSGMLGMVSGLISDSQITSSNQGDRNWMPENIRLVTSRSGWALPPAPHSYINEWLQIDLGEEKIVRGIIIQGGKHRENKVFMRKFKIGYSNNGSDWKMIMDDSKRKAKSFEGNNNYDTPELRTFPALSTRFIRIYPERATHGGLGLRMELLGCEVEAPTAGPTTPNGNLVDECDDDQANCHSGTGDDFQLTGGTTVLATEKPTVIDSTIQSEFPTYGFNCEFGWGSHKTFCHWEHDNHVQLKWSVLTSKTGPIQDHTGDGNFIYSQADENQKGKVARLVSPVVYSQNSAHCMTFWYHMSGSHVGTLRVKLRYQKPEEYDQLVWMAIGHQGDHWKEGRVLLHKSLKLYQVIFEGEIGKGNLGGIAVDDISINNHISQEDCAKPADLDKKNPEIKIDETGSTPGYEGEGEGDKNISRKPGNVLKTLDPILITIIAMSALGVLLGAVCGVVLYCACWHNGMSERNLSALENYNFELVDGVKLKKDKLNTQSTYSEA
* = called active by the depositor; · = not tested or not shown; ! = not active in a repeat.

SMILES	MEKK2mut PB1 HTS	MEKK2 WT-MEK5	MEKK3 PB1 HTS	SKN-1 inh	NRP1-CendR mod
CNc1ccccc1C(C)(C)c1cc(-c2cccc(Br)c2)no1	0	9.0*	99	73	-61
Cc1[nH]nc(N=CC2=C(O)CC(C)(C)CC2=O)c1-c1ccccc1	0	101	101	5	19*!
COc1cccc(-c2cc3onc(-c4ccccc4)c3c(=O)n2C)c1	·	·	·	-11	18*
COc1ccc(/C=N/Nc2nc(Nc3ccccc3)nc(N3CCCCC3)n2)cc1OC	-1	101	100	37*	5
CSc1ncnc2c1ncn2CCCNCC(c1ccccc1)c1ccccc1	·	·	·	-4	-10
C#CCNC(=O)C[C@@H]1C[C@@]2(C(=O)OCC)CCCC=C2N(Cc2ccc3c(c2)OCO3)C1=O	·	·	·	-7	-46
CN1CCN(C(=S)c2cn(CCOc3ccccc3)c3ccccc23)CC1	-2	109	104	3	11
COCCCNC(=O)/C=C/[C@H]1O[C@@H](n2cnc3c(NC(=O)c4ccccc4)ncnc32)[C@H](O)[C@@H]1O	·	·	·	8	-1
O=C(NC1CCN(C(=O)Nc2ccccc2Cl)CC1)c1cccc(F)c1	0	94	103	15	-5
CC(NC(=O)Nc1nnc(C(F)(F)F)s1)(C(F)(F)F)C(F)(F)F	-1	100	103	32*	-16
COc1ccc2cc(OC)c(C(=O)N3CCOCC3)cc2c1	2	-7.0*	100	-7	9
CC(C)(C)S(=O)(=O)c1cnc(-c2ccccn2)nc1N	-12	93	92	9	11
CC(Cl)C(=O)c1c(N)n(C)c(=O)n(C)c1=O (stereo not drawn)	-1	98	100	13	40*
COc1ccc(C(=O)Nc2cccc(OC(=O)c3ccc(C)c(C)c3)c2)cc1	·	·	·	42*	-8
CSc1ccc(NC(=O)NCCCN2CCN(c3ccccc3F)CC2)cc1	7	111	97	33*	13
Cc1ccc(NC(=O)CSCc2cc(=O)n3ccsc3n2)cc1	0	100	100	34*	2
COc1ccc(NC(=O)CN2CCCC2)cc1	2	99	101	-16	0
Cc1ccc(C)c(C(=O)Cn2ncc(Cl)c(Cl)c2=O)c1	5	99	101	8	20*
Cc1cccc(-c2cc(C(=O)Nc3c(C)n(C)n(-c4ccccc4)c3=O)c3ccccc3n2)c1	8	113	109	8	33*
COc1cc(O)c(CCO)c2c1C(=O)C[C@@H](C)O2	-16	-9.0*	87	9	2
COC(=O)c1ccccc1C(=O)N1CCC(CCC(=O)NC2CC2)CC1	7	109	105	-5	8
COc1ccc(C2Nc3ccccc3C(=O)N2Cc2ccco2)cc1COc1ccc(F)cc1 (stereo not drawn)	2	94	111	43*	-6
CC(=O)Nc1cc2c3c(c1)CCC(=O)N3CCC2	3	100	102	-4	12
CCOC(=O)c1c(CN(C)C)n(-c2ccccc2)c2cc(Br)c(OC)cc12	1	112	119	-2	-2
CCCN(CC(=O)NC(=O)NCc1ccccc1)CC(=O)Nc1ccc(F)c(F)c1F	·	·	·	7	-11
SMILES	MEKK2mut PB1 HTS	MEKK2 WT-MEK5	MEKK3 PB1 HTS	SKN-1 inh	NRP1-CendR mod
CCN1CCN(c2ncnc3c2c(-c2ccccc2)cn3-c2ccc(F)cc2)CC1	14	119	103	52*	-4
O=C(CCCN1C(=O)c2cccc3cccc(c23)C1=O)N1CCN(c2ccccn2)CC1	0	109	129*	-8	-13
Cn1c(SCC(=O)Nc2ccc(F)cc2)nc2c(c1=O)SCC2	4	107	107	11	24*
C[C@@H](NC(=O)c1[nH]cnc1C(=O)Nc1cccc(Cl)c1)c1ccccc1	·	·	·	10	26*
Cc1cc(Br)ccc1NC(=O)CN(C)C(=O)C1CCN(c2ncnc3sc(C)c(C)c23)CC1	·	·	·	20	-4
COCCNC(=S)N(CCc1c(C)[nH]c2ccc(F)cc12)Cc1cccs1	-11	83	67	9	32*
Nc1nonc1C(=O)NCCNCc1cc(Br)ccc1OCc1ccccc1F	-1	113	81	-9	-3
S=c1ncc2[nH]c(=S)[nH]c2[nH]1	·	·	·	-6	0
CN1CC=C2C(C#N)=C(N)C(C#N)(C#N)[C@H](c3cccc(Cl)c3)C2C1 (stereo partly drawn)	15	111	107	7	8
C=C1CC(COc2ccc3c(C)c(Cl)c(=O)oc3c2)(c2ccccc2)OC1=O (stereo not drawn)	·	·	·	3	3
O=S1(=O)C[C@H](N2CCN(CC3CC3)CC2)[C@@H](COCc2ccccc2)N1	·	·	·	8	8
COc1cccc(-n2nnc3c(=O)n(CC(=O)OCc4ccccc4)cnc32)c1	8	99	115	-5	26*
CC(C)N1CC2=C(OC(N)=C(C#N)C2c2cccnc2)/C(=C/c2cccnc2)C1 (stereo not drawn)	-2	100	98	30	26*
COc1ccc(C2CC(=O)C=C(NC3CCCC3)C2)cc1 (stereo not drawn)	-2	95	90	0	29*
Cc1cc(C)c(S(=O)(=O)N2CCOC2CNC(=O)C(=O)NCCCN2CCOCC2)c(C)c1 (stereo not drawn)	-2	101	102	7	1
COc1ccc(-c2c(-c3ccsc3)oc3c2C(O)CCC3)cn1 (stereo not drawn)	·	·	·	3	4
C/C(=N\NC(=O)c1cc(-c2cccs2)nc2ccccc12)c1ccccn1	-3	98	100	-3	30*
CCOc1cc(Cl)c(CNCCCN2CCOCC2)cc1OC	3	107	106	8	-1
C/C(=N\NS(=O)(=O)c1ccc([N+](=O)[O-])cc1)c1c[nH]c2ccccc12	-5	97	100	11	7
N#C/C(=C\c1ccc(Cl)cc1Cl)c1n[nH]c(Cn2cncn2)n1	6	108	106	44*	-4
CSCCC(C(=O)Nc1c(C)cccc1C)n1c(-c2cc(C)cs2)nc2ccccc21 (stereo not drawn)	·	·	·	-7	-4
Cc1nc2ccc(S(=O)(=O)NCC(=O)N(C)Cc3ccccc3)cc2s1	-4	93	97	11	26*
COc1ccc(N2CCn3c2nc2c3c(=O)n(CCc3ccccc3)c(=O)n2C)c(OC)c1	1	99	109	·	·
CN(Cc1cn(Cc2ccc(Cl)cc2)nn1)C1CN(Cc2cn(Cc3ccc(Cl)cc3)nn2)S(=O)(=O)C1 (stereo not drawn)	·	·	·	8	3
O=C(c1ccccn1)N1CCN(S(=O)(=O)c2ccccc2)CC1	1	103	104	-4	24*
CCOCCCNC(=O)C(c1ccc(Cl)cc1)N1CCN(c2ccccc2)CC1 (stereo not drawn)	6	101	99	6	-4
O=C(Nc1ccc2c(c1)OCCO2)C1c2ccccc2OCC(=O)N1Cc1ccccc1 (stereo not drawn)	·	·	·	15	10
Cc1ccccc1NC(=O)NC(N)=O	2	-4.0*	99	-1	3
C=CCn1c(SCc2ccc(F)cc2)nc2c1c(=O)[nH]c(=O)n2C	9	106	106	-14	2
